# Shown are actives, neighbours in structure and some others; about 2% of the full set was active somewhere.
# aSyn rescue = qHTS of alpha-syn Inhibitors; hit rate 0.14% among 370,000; Yeast expressing alpha-synuclein, growth rescue, BacTiter-Glo, 24 h; AID 652106, 2013; Potency, µM (series often up to 46.1 µM), inactives show top-dose growth rescue (activation), most hits filed as activators; further: % of control where 0% means no effect; nearly all actives have a fitted effect of over 65% in size
#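 Readout is rescue of growth in alpha-synuclein-expressing yeast, so inhibitors of toxicity appear as activators. Growth after 24 hr at 30 deg C in galactose medium is quantified by luminescence.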
# FUS suppressor = qHTS for Suppressors of FUS Proteinopathy: Primary screen using FUS-linked yeast assay; Potency, µM (top dose mostly 76.6 µM), hits mostly activators; S. cerevisiae FUS-expressing, growth rescue, OD600, 24 h; hit rate 0.24% among 390,000;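 further: plate controls were DMSO vehicle for no effect and reference control for full effect; nearly all actives have a fitted effect of over 55% in size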
#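 S. cerevisiae expressing FUS from galactose induction served as the toxicity model. Growth after 24hr at 30C, read as absorbance at 600 nm, indicates suppression of toxicity; compounds dosed at several concentrations.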
# TDP43 rescue = qHTS of TDP-43 Inhibitors; TDP-43 expressing yeast growth rescue, BacTiter-Glo, 24 h; Potency, µM (series often up to 46.1 µM), without a hit: top-dose growth rescue (activation), hits mostly activators; hit rate 1.8% among 410,000; AID 652104, 2013; further: % of control where 0% means no effect; nearly all actives have a fitted effect of over 50% in size
#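 Cell-based yeast growth screen: TDP-43 expression induced in galactose, inoculum OD600=0.02 after raffinose pregrowth to mid-log. Read-out BacTiter-Glo luminescence at 24 hr, 30 deg C; inhibition of toxicity seen as signal increase.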
# Abeta yeast res = qHTS for compounds that reverse cellular toxicity of Amyloid beta (A-beta) peptide in yeast: Primary Screen; hit rate 0.063% among 410,000; yeast expressing A-beta42, growth rescue, OD600, 48 h; response scale: 0% DMSO, 100% iron-clioquinol control; Potency, µM (top dose mostly 46.1 µM), usual class: activators; AID 1347071, 2019; further: nearly all actives have a fitted effect of over 55% in size
#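 Yeast A-beta toxicity model in growth medium with pinned compounds, 48 h at 30 C; growth read as absorbance at 600 nm. Normalized to FeCl3/clioquinol equimolar mix (positive) and DMSO (negative).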
# Glioma ERSR ind = qHTS for Inducers of the Endoplasmic Reticulum Stress Response (ERSR) in Human Glioma: qHTS. Potency, µM, for the others: at the top dose activation, hits mostly activators. hit rate 0.02% among 420,000. U87-MG GRP78 promoter luciferase reporter, 16 h; further: series mostly up to about 76 µM; % of control where 0% means no effect; nearly all actives have a fitted effect of over 35% in size
#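 ERSR induction read as luciferase luminescence (Bright-Glo, 10 min at room temperature) in stably transfected human U87-MG glioma cells exposed to compounds for 16 h, using GRP78 as sensor.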
# MBNL1-CUG inh = qHTS Assay for Inhibitors of MBNL1-poly(CUG) RNA binding; TR-FRET MBNL1-His/biotin-(CUG)12 binding, 665/545 ratio; Potency, µM (highest dose often 57.5 µM), for inactives: top-dose activity change, negative = inhibition, most hits filed as inhibitors; hit rate 0.036% among 280,000; AID 2675, 2010; active means well fitted inhibition curve with a large enough effect in the signal ratio, with a control signal flat, not every such curve was filed as active; inconclusive means small, poorly fitted or top-dose-only effect, or effect the other way, or a change in a side signal; inactive means no such curve, though single readings can be large or run the other way; the % refers to the signal ratio; further: on the % scale 0 is the no-effect control and ±100 the full control effect
# Target sequence (Q9NR56 whole entry, looked up): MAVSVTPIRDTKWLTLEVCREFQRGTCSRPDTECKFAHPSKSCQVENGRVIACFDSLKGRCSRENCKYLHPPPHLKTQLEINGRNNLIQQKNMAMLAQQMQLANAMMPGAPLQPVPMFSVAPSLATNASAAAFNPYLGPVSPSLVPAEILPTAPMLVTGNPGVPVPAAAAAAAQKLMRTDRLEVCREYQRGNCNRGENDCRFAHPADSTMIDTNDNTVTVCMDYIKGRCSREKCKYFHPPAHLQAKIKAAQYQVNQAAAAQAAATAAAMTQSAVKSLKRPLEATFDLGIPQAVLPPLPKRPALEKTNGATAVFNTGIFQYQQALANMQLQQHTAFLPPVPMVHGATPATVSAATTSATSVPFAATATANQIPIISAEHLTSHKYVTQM
#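 Ratiometric TR-FRET (665 over 545 nm, excitation 340 nm) tracks disruption of MBNL1-His/biotin-(CUG)12 complex after 60 min at room temperature, with compounds at 92 nM to 58 uM final.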
# Numbers without * were called inactive; i = inactive; ? = inconclusive; nt = no result given; [ ] = another dose, or the depositor's remark. Unless noted, the call rests on the fitted dose curve; in most records, active means well fitted curve in the direction sought with a large enough effect; inconclusive means small, poorly fitted or top-dose-only effect, or another doubt; inactive means no such curve, though single readings can be large; an effect the other way counts as inactive or inconclusive. Potency means the concentration at half of the fitted maximal effect.
SMILES,aSyn rescue,FUS suppressor,TDP43 rescue,Abeta yeast res,Glioma ERSR ind,MBNL1-CUG inh
CCOc1ccccc1NS(=O)(=O)c1cccc2nsnc12,2%,i,26%,i,-2%,?
CCOC(=O)n1c(=O)oc2ccc(Cl)cc21,1%,i,10µM*,i,4%,18%
Cc1cc(NC(=O)CSc2nnc(Nc3ccccc3C)s2)no1,8%,i,2%,i,-3%,-8%
O=C1OC(/C(=C\Nc2ccccc2)[N+](=O)[O-])c2ccccc21 (configuration not stated),16µM*,i,1%,i,-12%,-2%
CCn1cc(C(=O)NC(=S)Nc2ccccc2Br)cn1,-1%,i,14µM*,i,0%,1%
CN(C(=O)c1ccc(COc2ccccc2Cl)o1)c1ccccc1,-1%,i,10µM*,i,8%,-15%
CCN1C(=O)CSC1=Nc1ccc(Cl)c(Cl)c1,-17%,i,13µM*,i,-4%,-1%
COc1ccc(N2CCN(C(=O)CSc3nc4ccccc4nc3Cc3ccc(Cl)cc3)CC2)cc1,nt,32µM*,-6%,i,-6%,nt
Cc1nc(NC(=O)CCc2ccccc2)sc1C,2%,i,13µM*,i,1%,99%
CC(C)NC(=S)NC(=O)c1ccc(-c2ccccc2)cc1,-17%,i,18µM*,i,4%,-18%
CCN=C1S/C(=C\c2cn(CC)c3ccccc23)C(=O)N1CC,9%,i,18µM*,i,4%,18%
CCN(CC)C(=O)CC[C@@H]1CC[C@]2(CCCN(S(=O)(=O)c3ccccc3)C2)O1,nt,i,nt,nt,nt,nt
CSc1c(-c2ccccn2)c(N)nn1C(=O)C1CC1,13%,i,11µM*,i,-1%,-14%
CC(C)c1ccc(C2=CC(c3cccc(Cl)c3)n3c(nc4ccccc43)N2)cc1 (configuration not stated),nt,i,18µM*,i,-8%,nt
CCn1c(Cc2cccs2)nnc1SCC(=O)Nc1cccc2ccccc12,nt,i,nt,nt,nt,nt
Cc1ccc(C(=O)c2cccc(N)c2)cc1C,8%,i,3%,i,-13%,nt
Cc1ccc(/C=C/C(=O)O)cc1S(=O)(=O)N1CCc2ccccc21,10%,i,7.9µM*,i,-3%,0%
COc1ccc(CC(=O)N2CCN=C2SCc2ccc([N+](=O)[O-])cc2)cc1,-9%,i,7.9µM*,i,-2%,5%
CCN1CCCC1CNC(=O)c1cnn(-c2ncc3c(n2)-c2ccc(OC)cc2CC3)c1C1CC1 (configuration not stated),nt,nt,nt,nt,-5%,nt
Cc1ccc(C(=O)N(Cc2cc3cccc(C)c3nc2N(C)C)CC2CCCO2)cc1 (configuration not stated),nt,nt,nt,nt,-4%,nt
CCn1c(C(=O)N2CCC(C(=O)N3CCN(c4cc(C)ccc4C)CC3)CC2)cc2sccc21,nt,?,?,?,-2%,nt
Cc1ccc(CNC(=O)c2ccc(N3CCC4(CC3)CC(c3cccc(Br)c3)=NO4)c(NC(=O)c3ccc(Br)cc3)c2)cc1,?,i,13%,i,0%,nt
CCOc1ccccc1NC(=O)COC(=O)COc1c(Cl)cc(Cl)c2ccc(C)nc12,16%,i,4%,i,-4%,nt
Cc1ccc(NC(=O)c2ccccc2F)cc1S(=O)(=O)N1CCCCCC1,5%,i,20µM*,i,-5%,-1%
Cc1ccc(C(C)NC(=S)NCc2ccc(F)cc2)c(C)c1 (configuration not stated),3%,nt,?,?,-5%,2%
SMILES,aSyn rescue,FUS suppressor,TDP43 rescue,Abeta yeast res,Glioma ERSR ind,MBNL1-CUG inh
COc1cc(=O)n2c(c1C(=O)N(C)Cc1nccs1)CCN(Cc1cc(C)cc(C)c1)CC2,nt,nt,nt,nt,-3%,nt
CC(=O)O[C@H](C)OC(=O)[C@@H](C)c1ccc(-c2ccccc2)c(F)c1,nt,nt,nt,nt,-1%,nt
COc1ccc(C(C)=O)cc1COC(=O)c1c(C)noc1C,10%,i,16µM*,i,0%,0%
CCOc1cc(C(c2c(C)[nH][nH]c2=O)c2c(C)[nH][nH]c2=O)ccc1OCc1ccc([N+](=O)[O-])cc1,7%,?,?,?,?,?
C#CCN(Cc1nc(N2CCOCC2)c2ccc(Cl)cc2n1)Cc1ccco1,nt,nt,nt,nt,-2%,nt
CCN1C(=O)[C@H]2[C@@H](c3ccc(-c4ccc(Cl)c(Cl)c4)c(OC)c3)N[C@@](C)(C(=O)OC)[C@H]2C1=O,-1%,i,5%,i,-5%,nt
CSc1ccc(/C=C/C(=O)OCC(=O)NC2CCCC2)cc1,-1%,i,20µM*,i,-2%,nt
Oc1ccc(C=NNc2ccccn2)c(O)c1,3%,nt,17%,i,4%,nt
CSc1ccc(C2Nc3ccccc3-c3cc(C)nn32)cc1 (configuration not stated),-1%,?,18µM*,i,8%,3%
CC(NC(=O)C1CCOCC1)c1nnc2n1CCN(Cc1ccc3ccccc3c1)CC2 (configuration not stated),nt,nt,nt,nt,-4%,nt
O=C(Nc1ccc2c(c1)OCO2)c1cc(C2CCCCN2C(=O)CCCc2ccccc2)on1 (configuration not stated),7%,i,35µM*,i,-2%,nt
O=C1/C(=C/c2ccccc2Cl)SC(=S)N1CCCC(=O)N(CCO)c1ccccc1,18µM*,i,27%,i,-14%,19%
CCC[C@H](/C=C/C(=O)OC(C)(C)C)Sc1ccc(OC)cc1,nt,i,nt,nt,nt,nt
CC(C)C1C(=O)N(Cc2cn(CCC3OCCO3)nn2)CCS(=O)(=O)N1Cc1ccc(-c2ccccc2Cl)cc1 (configuration not stated),?,?,35µM*,i,-3%,nt
Cc1ccc(SCCNC(=S)Nc2ccc(C)c(C)c2)cc1,-1%,i,5%,i,3%,-2%
Cc1ccc(-c2cc(-c3ccccc3Cl)c(C#N)c(N)n2)o1,4%,i,?,i,-4%,29%

# Screening data deposited in PubChem by National Center for Advancing Translational Sciences (NCATS).
